# Test results taken from PubChem BioAssay (Tox21).
# Values joined by “and” are separate entries in the source; they are usually repeats but may differ in a detail not shown here. Equal values may be shown once. The source holds several records for some structures; these can differ, active in one and inactive in another. Active and inactive are the calls of the source. Entries that show only a call come without a potency. Unless noted, the call rests on the fitted dose curve; in most records, active means well fitted curve in the direction sought with a large enough effect in the repeat runs; inconclusive means weak or mixed curves; inactive means no such curve, though single readings can be large; an effect the other way counts as inactive or inconclusive. Starred links: 1 amine or outer side, 2 acyl side, 3 side chain; linkers in the order of their positions; H or OH if unused. Positions of bridges follow the written chain, without caps; N, C: chain ends. Non-standard residues stand in square brackets, D forms with d. Residues, ends and D or L forms follow the SMILES beside them. Chains are numbered I, II in the order given. Actinocin(9to1) = Cc1c2oc3c(C)ccc(C(=O)[*:1])c3nc-2c(C(=O)[*:2])c(N)c1=O; NMeV = CN[C@H](C(=O)O)C(C)C; Sar = CNCC(=O)O
# How the values were obtained:
# [1] = qHTS assay to identify small molecule antagonists of the thyroid receptor (TR) signaling pathway - cell viability counter screen (AID 743064); conditions: GH3.TRE-Luc viability, CellTiter-Fluor, 24 h; series mostly up to 70.3 µM; further: nearly all actives have a fitted effect of over 50% in size; further: potency means the concentration at half of the fitted maximal effect
# Outline: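 Same-well viability check: GH3.TRE-Luc cells stimulated with 1 nM T3 alongside test compound for 23.5 h, followed by CellTiter-Fluor fluorescence.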
# [2] = qHTS assay to identify small molecule antagonists of the thyroid receptor (TR) signaling pathway (AID 743065); conditions: GH3.TRE-Luc, T3-stimulated luciferase inhibition, 23.5 h; series mostly up to 70.3 µM; further: nearly all actives have a fitted effect of over 55% in size; further: potency means the concentration at half of the fitted maximal effect
# Outline: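 GH3.TRE-Luc rat pituitary cells carrying two TR response elements driving luciferase were plated for 4 h, given compound plus 1 nM T3 (final), and incubated 23.5 h at 37 C. ONE-Glo luminescence measured reporter inhibition; CellTiter-Fluor fluorescence tracked cytotoxicity.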
# [3] = tested on: thyroid hormone receptor (rat, GH3 cells); experiment: qHTS assay to identify small molecule agonists of the thyroid receptor (TR) signaling pathway (AID 743066; calls by dose curve); conditions: GH3.TRE-Luc cells, TR agonist luciferase, 24 h; series mostly up to 83.9 µM
# [4] = target: Estrogen receptor (Homo sapiens) (UniProt P03372); experiment: qHTS assay to identify small molecule antagonists of the estrogen receptor alpha (ER-alpha) signaling pathway (AID 743069; active means well fitted curve in the direction sought with a large enough effect in the signal ratio in the repeat runs, not every such curve was filed as active; inconclusive means weak or mixed curves, or effect the other way; inactive means no such curve, though single readings can be large or run the other way; the % refers to the signal ratio; further: potency means the concentration at half of the fitted maximal effect); conditions: HEK293 ER-alpha-UAS-bla, beta-lactamase ratio, antagonist mode; series mostly up to 69.4 µM
# Chain of Estrogen receptor (Homo sapiens) (P03372 whole entry, looked up): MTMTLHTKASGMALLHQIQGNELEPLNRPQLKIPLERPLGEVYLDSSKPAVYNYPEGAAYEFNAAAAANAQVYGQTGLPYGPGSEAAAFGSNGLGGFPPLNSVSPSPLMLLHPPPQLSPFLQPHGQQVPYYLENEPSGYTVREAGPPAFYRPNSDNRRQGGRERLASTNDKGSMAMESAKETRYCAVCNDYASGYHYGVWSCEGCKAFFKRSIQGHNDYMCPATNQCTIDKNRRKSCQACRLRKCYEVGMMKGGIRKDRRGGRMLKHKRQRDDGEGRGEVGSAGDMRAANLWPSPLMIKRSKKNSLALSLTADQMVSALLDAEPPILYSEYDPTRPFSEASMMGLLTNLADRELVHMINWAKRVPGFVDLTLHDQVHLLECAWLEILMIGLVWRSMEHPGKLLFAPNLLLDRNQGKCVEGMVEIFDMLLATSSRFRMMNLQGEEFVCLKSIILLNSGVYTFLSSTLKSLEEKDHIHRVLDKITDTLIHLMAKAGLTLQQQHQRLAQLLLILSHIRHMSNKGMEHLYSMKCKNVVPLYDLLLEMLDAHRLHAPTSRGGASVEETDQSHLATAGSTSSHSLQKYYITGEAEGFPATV
# Outline: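 HEK293 cells stably carrying an ER-alpha-UAS-bla beta-lactamase reporter were pre-cultured overnight in 2% charcoal-stripped FBS medium. Test compounds in DMSO were added together with 17beta-estradiol for 18 hr at 37C. Read-out was fluorescence after 2 hr with LiveBLAzer B/G FRET substrate at room temperature.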
# [5] = target: Estrogen receptor (Homo sapiens) (UniProt P03372); experiment: qHTS assay to identify small molecule agonists of the estrogen receptor alpha (ER-alpha) signaling pathway (AID 743075; calls by dose curve; further: potency means the concentration at half of the fitted maximal effect); conditions: HEK293 ER-alpha-UAS-bla, beta-lactamase FRET ratio, 18 h; series mostly up to 70.1 µM
# [6] = qHTS assay to identify small molecule antagonists of the estrogen receptor alpha (ER-alpha) signaling pathway using the BG1 cell line (AID 743080; calls by dose curve;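 further: BG1 cells stimulated with 17beta-estradiol alongside compound; nearly all actives have a fitted effect of over 25% in size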; further: potency means the concentration at half of the fitted maximal effect); conditions: BG1Luc4E2 ERE-luciferase antagonist mode, luminescence; series mostly up to 70.3 µM
# Outline: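 Luciferase inhibition measured with ONE-Glo after 30 min at RT in BG1Luc4E2 cells given test compounds and 17beta-estradiol for 21.5 h at 37 C; CellTiter-Fluor viability read in the same wells beforehand.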
# [7] = qHTS assay to identify small molecule antagonists of the estrogen receptor alpha (ER-alpha) signaling pathway using the BG1 cell line - cell viability counter screen (AID 743081); conditions: BG1Luc4E2 viability, CellTiter-Fluor, 22 h; series mostly up to 70.3 µM;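 further: compound given together with 17beta-estradiol as the ER stimulus; nearly all actives have a fitted effect of over 45% in size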; further: potency means the concentration at half of the fitted maximal effect
# Aromatase (Homo sapiens) = Aromatase (Homo sapiens) (UniProt P11511); experiment: qHTS assay to identify aromatase inhibitors (AID 743083); conditions: MCF-7 aro ERE, testosterone-driven ERE luciferase, 24 h; series mostly up to 70.3 µM; further: nearly all actives have a fitted effect of over 55% in size; further: potency means the concentration at half of the fitted maximal effect
# Chain of Aromatase (Homo sapiens) (P11511 whole entry, looked up): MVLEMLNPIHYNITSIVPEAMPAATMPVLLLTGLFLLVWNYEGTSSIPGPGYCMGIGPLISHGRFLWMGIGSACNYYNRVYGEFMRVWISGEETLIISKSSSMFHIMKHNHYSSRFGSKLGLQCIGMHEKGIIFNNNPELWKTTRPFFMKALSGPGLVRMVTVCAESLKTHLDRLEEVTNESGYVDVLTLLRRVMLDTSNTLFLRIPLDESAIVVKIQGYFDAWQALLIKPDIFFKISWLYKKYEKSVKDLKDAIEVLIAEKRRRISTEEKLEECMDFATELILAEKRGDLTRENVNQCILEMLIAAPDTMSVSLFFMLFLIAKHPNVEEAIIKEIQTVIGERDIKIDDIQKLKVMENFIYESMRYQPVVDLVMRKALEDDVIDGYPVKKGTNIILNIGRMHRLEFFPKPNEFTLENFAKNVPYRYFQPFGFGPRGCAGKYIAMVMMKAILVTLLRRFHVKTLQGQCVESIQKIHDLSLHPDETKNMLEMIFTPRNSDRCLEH
# [8] = qHTS assay to identify small molecule antagonists of the estrogen receptor alpha (ER-alpha) signaling pathway - cell viability counter screen (AID 743074; calls by dose curve; further: nearly all actives have a fitted effect of over 45% in size; further: potency means the concentration at half of the fitted maximal effect); conditions: ERalpha-bla HEK293 viability, CellTiter-Glo luminescence, 18 h; series mostly up to 69.4 µM
# [9] = target: Estrogen receptor (Homo sapiens) (UniProt P03372); experiment: qHTS assay to identify small molecule agonists of the estrogen receptor alpha (ER-alpha) signaling pathway using the BG1 cell line (AID 743079); conditions: BG1Luc4E2 cells, ERE-luciferase agonist, 22 h; series mostly up to 70.3 µM; further: nearly all actives have a fitted effect of over 20% in size; further: potency means the concentration at half of the fitted maximal effect
Compound,Potency [1],Potency [2],Potency [3],Potency [4],Potency [5],Potency [6],Potency [7],Potency (Aromatase (Homo sapiens)),Potency [8],Potency [9]
"Cc1c2oc3c(C)ccc(C(=O)N[C@@H]4C(=O)N[C@H](C(C)C)C(=O)N5CCC[C@H]5C(=O)N(C)CC(=O)N(C)[C@@H](C(C)C)C(=O)O[C@@H]4C)c3nc-2c(C(=O)N[C@@H]2C(=O)N[C@H](C(C)C)C(=O)N3CCC[C@H]3C(=O)N(C)CC(=O)N(C)[C@@H](C(C)C)C(=O)O[C@@H]2C)c(N)c1=O (I: T[dV]P[Sar][NMeV] / II: T[dV]P[Sar][NMeV]; ester I:1-I:C, II:1-II:C; linker I:N-II:N via Actinocin(9to1))",6 nM (active) and 0.9 nM (active),4.2 nM (active),inactive,53.5 nM [inconclusive] (active) and 13.4 nM [inconclusive] (active),inactive,84.1 nM (active) and 10.6 nM (active),15 µM (active) and 13.3 µM (active),94.4 nM (active) and 1.7 nM (active),,
OCC(CO)N[C@H]1C[C@](O)(CO)[C@@H](O)[C@H](O)[C@H]1O,inactive,inactive,inactive,inactive,inactive,inactive,inactive,inactive,inactive,inactive
O=C1NCC2(CCN(CCc3ccccc3)CC2)O1,inactive,inactive,inactive,inactive,inactive,inactive,inactive,inactive,inactive,29.8 µM (active)
Clc1ccc2c(c1)C(N1CCNCC1)=Nc1ccccc1O2,30.6 µM (active),29.8 µM (active) and 30.6 µM (active),inactive,inactive,inactive,11.9 µM (active),inactive and 54.5 µM (active),inactive and 17.2 µM (active),inactive,inactive
Cc1ccc(-c2cc(C(F)(F)F)nn2-c2ccc(S(N)(=O)=O)cc2)cc1,26.6 µM (active) and 48.4 µM (active),23.7 µM (active) and 30.5 µM (active) and 54.5 µM (active),inactive,inactive and 54.9 µM [inconclusive] (active),23.9 µM [activator] (active) and inactive,inactive,inactive,29.8 µM (active) and 30.5 µM (active),inactive and 43.5 µM (active),7.5 µM (active)
CCN(CC)C(=O)Nc1ccc(OCC(O)CNC(C)(C)C)c(C(C)=O)c1 (stereo not given),inactive,inactive,inactive,inactive,inactive,inactive,inactive,inactive,inactive,inactive
Nc1nc2ccccc2[nH]1,inactive,inactive,inactive,inactive,inactive,inactive,inactive,inactive,inactive,inactive
CO[Si](OC)(OC)c1ccccc1,inactive,inactive,inactive,inactive,inactive,inactive,inactive,inactive,inactive,inactive
C=CS(=O)(=O)O,inactive,inactive,inactive,inactive,inactive,inactive,inactive,inactive,inactive,inactive
CCCNC(C)C(=O)Nc1ccccc1C (stereo not given),inactive,inactive,inactive,inactive,inactive,inactive,inactive,inactive,inactive,inactive
CCCCCCCCCCCCCCCCCl,inactive,inactive,inactive,inactive,inactive,inactive,inactive,inactive,inactive,inactive
O=C(O[C@@H]1Cc2c(O)cc(O)cc2O[C@@H]1c1cc(O)c(O)c(O)c1)c1cc(O)c(O)c(O)c1,48.7 µM (active) and 52.5 µM (active),27.4 µM (active) and 26.3 µM (active),inactive,inactive,inactive,inactive,inactive,inactive,inactive,inactive
CCC(C)(Oc1ccc(C2(c3ccc(OC(C)(CC)C(=O)O)cc3)CCCCC2)cc1)C(=O)O (stereo not given),inactive,inactive,inactive,inactive,inactive,inactive,inactive,inactive,inactive,inactive
Nc1cc(Cl)c(-c2cc(Cl)c(N)cc2Cl)cc1Cl,10.9 µM (active) and 8.63 µM (active),1.53 µM (active) and 1.54 µM (active),inactive,1.55 µM [inconclusive] (active) and 19.5 µM [inconclusive] (active),inactive,54.4 µM (active) and 54.5 µM (active),inactive,12.2 µM (active) and 15.4 µM (active),48.9 µM (active) and 24.5 µM (active),
CCc1ccc(C(c2ccc(CC)cc2)C(Cl)Cl)cc1,inactive,inactive,inactive,inactive,inactive,inactive,inactive,inactive,,
Oc1ccc(Cl)cc1Cc1cc(Cl)ccc1O,18.8 µM (active) and 15.6 µM (active) and 27.3 µM (active),7.5 µM (active) and 3.12 µM (active) and 5.45 µM (active),inactive,inactive,inactive,33.5 µM (active),inactive,29.8 µM (active) and 30.6 µM (active),49.9 µM (active) and 38.9 µM (active),

Compound,Potency [1],Potency [2],Potency [3],Potency [4],Potency [5],Potency [6],Potency [7],Potency (Aromatase (Homo sapiens)),Potency [8],Potency [9]
NCCO,inactive,inactive,inactive,inactive,inactive,inactive,inactive,inactive and 61.1 µM (active),inactive,inactive
CC(C)(O)CCC(C)(C)O,inactive,inactive,inactive,inactive,inactive,inactive,inactive,inactive,inactive,inactive
NC(N)=Nc1nc(CSCC/C(N)=N/S(N)(=O)=O)cs1,inactive,inactive,inactive,inactive,inactive,inactive,inactive,inactive,inactive,inactive
CC1COC(=O)O1 (stereo not given),inactive,inactive,inactive,inactive,inactive,inactive,inactive,inactive,inactive,inactive
CC(C)(c1ccccc1)c1ccc(Nc2ccc(C(C)(C)c3ccccc3)cc2)cc1,inactive,inactive,inactive,61.7 µM [cytotoxic] (active),inactive,inactive,inactive,inactive,,inactive
NCCCCCC(=O)O,inactive,inactive,inactive,inactive,inactive,inactive,inactive,inactive,inactive,inactive
BrC1CCC(Br)C(Br)CCC(Br)C(Br)CCC1Br (stereo not given),5.43 µM (active) and 20.6 µM (active),4.84 µM (active) and 13 µM (active),inactive,inactive,inactive,inactive,inactive,,48.8 µM (active),
Cc1scc2c1N(C(=O)CN1CCN(C)CC1)c1ccccc1NC2=O,inactive,inactive,inactive,inactive,inactive,inactive,inactive,inactive,inactive,inactive
C=CC(=O)OCCCCCCCC,inactive,inactive,inactive,inactive,inactive,inactive,inactive,inactive,inactive,inactive
CC(C)CCCCCCc1ccc(O)cc1,17.5 µM (active) and 24.3 µM (active),22.1 µM (active) and 21.7 µM (active),inactive,inactive,2.39 µM [inconclusive] (active) and 1.25 µM [inconclusive] (active) and 17.4 µM [inconclusive] (active),inactive and 43.3 µM (active),inactive,34.4 µM (active),inactive,1.88 µM (active) and 878 nM (active) and 2.17 µM (active)
Cc1cccc(O)c1C,inactive,inactive,inactive,inactive,inactive,inactive,inactive,inactive,inactive,inactive
C=C(C)C1CC=C(C)C(OC(C)=O)C1 (stereo not given),inactive,inactive,inactive,inactive,inactive,inactive,inactive,inactive,inactive,inactive
CCOc1ccccc1C(N)=O,inactive,inactive,inactive,inactive,inactive,inactive,inactive,inactive,inactive,inactive
C=C(C)C(=O)O,inactive,inactive,inactive,inactive,inactive,inactive,inactive,inactive,inactive,inactive
COc1ccc(Cc2cnc(N)nc2N)cc1OC,inactive,inactive,inactive,inactive,inactive,inactive,inactive,inactive,inactive,inactive
Cc1cc(C2(c3cc(C)c(O)cc3C)OS(=O)(=O)c3ccccc32)c(C)cc1O,54.5 µM (active),inactive,inactive,1.74 µM [inconclusive] (active),1.38 µM [inconclusive] (active) and inactive,inactive,27.3 µM (active) and 24.3 µM (active),,inactive,864 nM (active) and 10.9 µM (active)
